ChEMBL document CHEMBL1201862, “PubChem BioAssay data set” (2004)
Among all 390,000 compounds or so, about 1,400 (0.36%) were called active. About 2% were inconclusive and are not listed. The rule behind the calls is not given here. Only a selection was taken, and actives are over-represented in it overall.

target: Flap endonuclease 1 (Homo sapiens) (UniProt P39748); assay: qHTS Assay for the Inhibitors of Human Flap endonuclease 1 (FEN1). [Related pubchem assays (depositor defined):AID488813]; assay type: functional
Sequence (P39748 whole entry): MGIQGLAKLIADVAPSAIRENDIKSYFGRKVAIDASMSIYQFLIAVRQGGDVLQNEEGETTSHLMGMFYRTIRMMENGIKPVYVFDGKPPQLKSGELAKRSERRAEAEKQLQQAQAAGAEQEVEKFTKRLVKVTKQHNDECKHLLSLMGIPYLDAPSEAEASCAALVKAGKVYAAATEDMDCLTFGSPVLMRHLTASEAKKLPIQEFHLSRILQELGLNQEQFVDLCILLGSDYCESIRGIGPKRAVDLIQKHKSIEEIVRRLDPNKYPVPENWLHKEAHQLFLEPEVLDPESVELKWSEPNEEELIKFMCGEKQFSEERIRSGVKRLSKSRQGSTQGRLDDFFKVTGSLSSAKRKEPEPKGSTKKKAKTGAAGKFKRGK

Compound | Potency
CC(N)(Cc1ccc(O)c(O)c1)C(=O)O (stereo not drawn) | 2.38 µM (active)
CC(=O)c1ccc(NC(=O)NNS(=O)(=O)c2ccc([N+](=O)[O-])cc2)cc1 | inactive
ICCCCN1C=S(CI)c2ccccc21 (stereo not drawn) | 50.1 µM (active)
Nc1nc2ccc(OC(F)(F)F)cc2s1 | inactive
NCC(O)c1ccc(O)c(O)c1 (stereo not drawn) | 2.99 µM (active)
Cc1ccc(C)c(NC(=O)CN(C)C(=O)C2COc3ccccc3O2)c1 (stereo not drawn) | inactive
C=CCN1C2CCCC1CC(N=C(S)Nc1cccc(OC)c1)C2 (stereo not drawn) | inactive
CCOC(=O)CN1C(=O)N[C@@H](c2cccc(C(F)(F)F)c2)C(C(=O)OC)=C1C | inactive
